This note sets out measurements from the supplement of paper PMC6555819.

For one test, the system named is PPARg DBDmut:RXRa IVT, anti-PPARg (DBD mutation: PPARg1 K132A/R137A, NR concentration 270 nM, RXRa partner concentration 90 nM). The test is described as follows: PBM binding z-score (relative to random genomic background probes); higher = stronger binding; sequences stand for … in GC…GCGATTGACAGCGTAGAATGAAGG
In a few lines: (§1)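 Binding z-scores take random background probes as their reference. They come from custom Agilent 4×180K protein-binding microarrays incubated 1 h with ligand-free nuclear receptor dimers, with antibodies against each partner (one per run) detecting binding. Scanned fluorescence was regression-normalized.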
On to CGAACTAGGTCATTGACAGGACAGAGAATAGTAA, for which the PBM binding z-score amounted to 4.58.
The same measure, in the same setting: with CGCACGAGGGCATGAGTTGATAGCAAATGCCGAT the figure was -0.109; with ACAGACAGGTGAGTGAAGATAACTCAGCTGGACG, 0.243; with GCGACTGGGGCATCCGCAGGTTACCATAACTTAA, -1.11.
As to ACTAGCAGGCCAAGTGTGGGTCACTCAAACAAAG, the PBM binding z-score was -0.334.
On the same count and under the same terms, with GATACAGGGTCAAGGCGAGAGTACGCGTATTGAT the figure was 2.63; with ACAGACAGGTGAGTAAAGGTAACTCAGCTGGACG, 0.151; with ACTAGTTGGTCAGCTGAGGTCACCCACAATTCGG, 0.761.
Still for that read-out and setting: with CCGAGTGGGGCAAGGTTACCATAACGCACAGCCA the figure was -0.586.
The same measure, in the same setting: with CAAACTAGGTCAAGAGGTCAAAATCCGCTTCCCG the figure was 1.85.
CCGACTTGGGCATAAGGTTACCATAAGCCAGCCC displayed a PBM binding z-score of -0.991.
The same measure, in the same setting: with CGTTACGGGTCACTGACAGGTTATAGCATTTGGA the figure was 0.269.
Still for that read-out and setting: with CGAGCTAGGTCATCCAGGACAGTGAATACATTGA the figure was 0.0496; with CCTAGTTGGTCAAGTTCACACACGCTATAGGTAC, 0.944; with CGTCCAAGGTCATAGGAGGTCAGTGTAGACAGAT, 0.558.
Still for that read-out and setting: with CCTAGTTGGTCAGCAGGTCACACACCGGATATGA the figure was -0.32.
CGTCCAAGGCCAGCAGGTCAGTGAAAGCGACGTG: the PBM binding z-score was -0.768.
Still for that read-out and setting: with TCTATTATTTGATTAGGGCAACCGAAACAGCGGA the figure was 2.04.

The test system of the next test is PPARg DBDmut IVT, anti-PPARg (DBD mutation: PPARg1 K132A/R137A, NR concentration 270 nM). The description is as above. In a few lines: as §1
Sequence CCGACTGGGGCATAAGGTTACTATAAGCCAGCCC displayed a PBM binding z-score of -1.53.
Same read-out and setting: with CTCGAAAGGTCGGTTGAGGTGAGTACACGGATAA the figure was -0.276; with AATACAGGGTCACTATGCCAGAGTAGGTACGAAT, 1.8.
TAGCCTAGGTCAGATCGGGCCTGTATACGCTATA registered a PBM binding z-score of 0.156.
Same read-out and setting: with TATACAGGGTCAAAGGCCAGGGTACGAATGTCGA the figure was 1.6.
Sequence TCTAGTTGGTCACGGAGGTCACACTCGACGGGTA showed a PBM binding z-score of 0.684.
The same measure, in the same setting: with AGTTAAAGTTCACTAGGTAACGTAAGATTCAGCT the figure was 1.19; with CCTTACGGGTCACTGACAGGTTATACCATTTGGA, 0.106; with ACCGAAAGGTCGTGAGGTGAGTATACAGAAAGGC, 0.846.
Consider CGTCCAAGGTGAAGGTCAGTGAAAGAGACTCGAA, for which the PBM binding z-score was -0.465.
Regarding ATCTCTAGGTAGGACTCAGTTCAGTGAAGAACGC, the PBM binding z-score came to 1.31.
Still for that read-out and setting: with ACTATTAGTTGAGACGACGGCAACCGATAGGTTG the figure was 0.567.
Still for that read-out and setting: with ATCACTAGGTAAGACTCAGTTCAGTGAAGAACGC the figure was 1.07; with TCATATAGGTAAATGCTAGGTGTAAGTCCGATCT, 1.15; with CTCGAAAGGTCGTGCTCAGGTGGGTATACCAAAC, 0.179.
AGAATGAGCTTATTAAGATCAGGGAATTGCGGTC returned a PBM binding z-score of 0.244.
As for TCTCGGAGGACACGACAGGTCAGAGCTCGACATC, the PBM binding z-score is -0.496.
Same read-out and setting: with TCTTGTAGATCAGGCAGGTTAAGAAAGCCTGAGT the figure was -0.335; with GATACAGGGTCAGCTAGAGGCCAAAGTATGGAAA, 0.0688.
The same measure, in the same setting: with CCTATTAGTTGACCATAAGGGTAACCGAAGCTCG the figure was 1.15.
The sequence ATCTCTAGGTAAAGATAGTTCAGTGGATGCAAAT showed a PBM binding z-score of 0.158.
Still for that read-out and setting: with CAGCCTAGGTCAGTGCCAGTATAGGAGGAACGTT the figure was -1.02; with CGAACTAGGTCATTGACAGGACAGAGAATAGTAA, 3.51; with CGCACGAGGGCATGAGTTGATAGCAAATGCCGAT, -0.507.
The same measure, in the same setting: with ACAGACAGGTGAGTGAAGATAACTCAGCTGGACG the figure was 0.332; with GCGACTGGGGCATCCGCAGGTTACCATAACTTAA, -0.898.
On the same count and under the same terms, with ACTAGCAGGCCAAGTGTGGGTCACTCAAACAAAG the figure was -0.527; with GATACAGGGTCAAGGCGAGAGTACGCGTATTGAT, 0.177; with ACAGACAGGTGAGTAAAGGTAACTCAGCTGGACG, -0.231.
On to ACTAGTTGGTCAGCTGAGGTCACCCACAATTCGG, for which the PBM binding z-score was 0.737.
On to CCGAGTGGGGCAAGGTTACCATAACGCACAGCCA, for which the PBM binding z-score was -0.492.
The same measure, in the same setting: with CAAACTAGGTCAAGAGGTCAAAATCCGCTTCCCG the figure was 1.15; with CCGACTTGGGCATAAGGTTACCATAAGCCAGCCC, -1.38; with CGTTACGGGTCACTGACAGGTTATAGCATTTGGA, 0.284.
On the same count and under the same terms, with CGAGCTAGGTCATCCAGGACAGTGAATACATTGA the figure was -0.51; with CCTAGTTGGTCAAGTTCACACACGCTATAGGTAC, 1.02.
The same measure, in the same setting: with CGTCCAAGGTCATAGGAGGTCAGTGTAGACAGAT the figure was 0.275; with CCTAGTTGGTCAGCAGGTCACACACCGGATATGA, 0.126.
CGTCCAAGGCCAGCAGGTCAGTGAAAGCGACGTG gave a PBM binding z-score of -0.983.
Same read-out and setting: with TCTATTATTTGATTAGGGCAACCGAAACAGCGGA the figure was 2.12.

The test system of the next test is PPARg homodimer (NR concentration 180 nM). Described as above. In a few lines: as §1
The sequence CCGACTGGGGCATAAGGTTACTATAAGCCAGCCC had a PBM binding z-score of 0.494.
Same read-out and setting: with CTCGAAAGGTCGGTTGAGGTGAGTACACGGATAA the figure was 0.988; with AATACAGGGTCACTATGCCAGAGTAGGTACGAAT, 1.62; with TAGCCTAGGTCAGATCGGGCCTGTATACGCTATA, 0.016.
Still for that read-out and setting: with TATACAGGGTCAAAGGCCAGGGTACGAATGTCGA the figure was 2.3; with TCTAGTTGGTCACGGAGGTCACACTCGACGGGTA, 2.95.
Still for that read-out and setting: with AGTTAAAGTTCACTAGGTAACGTAAGATTCAGCT the figure was 2.19; with CCTTACGGGTCACTGACAGGTTATACCATTTGGA, 2.46.
For ACCGAAAGGTCGTGAGGTGAGTATACAGAAAGGC, the PBM binding z-score is 1.51.
The same measure, in the same setting: with CGTCCAAGGTGAAGGTCAGTGAAAGAGACTCGAA the figure was 0.911; with ATCTCTAGGTAGGACTCAGTTCAGTGAAGAACGC, 0.939; with ACTATTAGTTGAGACGACGGCAACCGATAGGTTG, 0.0844.
On the same count and under the same terms, with ATCACTAGGTAAGACTCAGTTCAGTGAAGAACGC the figure was 0.437; with TCATATAGGTAAATGCTAGGTGTAAGTCCGATCT, 0.2.
Still for that read-out and setting: with CTCGAAAGGTCGTGCTCAGGTGGGTATACCAAAC the figure was 1.84.
Regarding AGAATGAGCTTATTAAGATCAGGGAATTGCGGTC, the PBM binding z-score is -0.453.
The same measure, in the same setting: with TCTCGGAGGACACGACAGGTCAGAGCTCGACATC the figure was 0.53.
Still for that read-out and setting: with TCTTGTAGATCAGGCAGGTTAAGAAAGCCTGAGT the figure was -0.356.
Same read-out and setting: with GATACAGGGTCAGCTAGAGGCCAAAGTATGGAAA the figure was 3.56.
With CCTATTAGTTGACCATAAGGGTAACCGAAGCTCG, the PBM binding z-score was 1.86.
The same measure, in the same setting: with ATCTCTAGGTAAAGATAGTTCAGTGGATGCAAAT the figure was 0.189.
The sequence CAGCCTAGGTCAGTGCCAGTATAGGAGGAACGTT returned a PBM binding z-score of 0.587.
In turn, CGAACTAGGTCATTGACAGGACAGAGAATAGTAA returned a PBM binding z-score of 2.33.
The same measure, in the same setting: with CGCACGAGGGCATGAGTTGATAGCAAATGCCGAT the figure was 0.288; with ACAGACAGGTGAGTGAAGATAACTCAGCTGGACG, -0.119; with GCGACTGGGGCATCCGCAGGTTACCATAACTTAA, -0.268.
The same measure, in the same setting: with ACTAGCAGGCCAAGTGTGGGTCACTCAAACAAAG the figure was 0.309; with GATACAGGGTCAAGGCGAGAGTACGCGTATTGAT, 3.25.
Still for that read-out and setting: with ACAGACAGGTGAGTAAAGGTAACTCAGCTGGACG the figure was -0.162.
As for ACTAGTTGGTCAGCTGAGGTCACCCACAATTCGG, the PBM binding z-score turned out to be 3.43.
The same measure, in the same setting: with CCGAGTGGGGCAAGGTTACCATAACGCACAGCCA the figure was 0.921; with CAAACTAGGTCAAGAGGTCAAAATCCGCTTCCCG, 4.78.
Consider CCGACTTGGGCATAAGGTTACCATAAGCCAGCCC, for which the PBM binding z-score stood at 0.34.
On the same count and under the same terms, with CGTTACGGGTCACTGACAGGTTATAGCATTTGGA the figure was 2.14; with CGAGCTAGGTCATCCAGGACAGTGAATACATTGA, 1.51.
Turning to CCTAGTTGGTCAAGTTCACACACGCTATAGGTAC, the PBM binding z-score was found to be 2.59.
CGTCCAAGGTCATAGGAGGTCAGTGTAGACAGAT came in with a PBM binding z-score of 4.52.
Same read-out and setting: with CCTAGTTGGTCAGCAGGTCACACACCGGATATGA the figure was 2.23; with CGTCCAAGGCCAGCAGGTCAGTGAAAGCGACGTG, 0.0229.
On the same count and under the same terms, with TCTATTATTTGATTAGGGCAACCGAAACAGCGGA the figure was 2.2.
